# Laboratory results as given in PubChem BioAssay AID504332 (National Center for Advancing Translational Sciences (NCATS), 2011).
# Out of some 350,000 compounds screened, about 31,000 (8.9%) were called active. Where a call stands in place of a potency, no number is given. Roughly 15% stayed inconclusive and do not appear here. The sample as a whole holds a higher share of actives than the screen did. Unmarked numbers belong to inactive results. Calls come from the whole dose curve; as a rule, active = well fitted inhibition curve with a large enough effect; inconclusive = small, poorly fitted or top-dose-only effect; inactive = no such curve, though single readings can be large or run the other way.
# Molecular target: Histone-lysine N-methyltransferase EHMT2 (Homo sapiens) (UniProt Q96KQ7)
# Sequence (Q96KQ7 913-1193 limits assumed): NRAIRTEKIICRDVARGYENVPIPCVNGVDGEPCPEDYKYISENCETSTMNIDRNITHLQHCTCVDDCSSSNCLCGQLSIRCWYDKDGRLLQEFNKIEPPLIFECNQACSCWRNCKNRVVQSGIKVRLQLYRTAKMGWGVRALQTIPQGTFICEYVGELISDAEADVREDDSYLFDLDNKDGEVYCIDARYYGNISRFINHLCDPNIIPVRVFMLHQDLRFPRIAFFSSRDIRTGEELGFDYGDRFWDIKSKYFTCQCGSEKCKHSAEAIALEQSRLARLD
# Assay: qHTS Assay for Inhibitors of Histone Lysine Methyltransferase G9a; note: nearly all actives have a fitted effect of over 75% in size
# Conditions: G9a H3K9 monomethylation, AlphaScreen, 2 h; series mostly up to 59 µM
# Method in brief: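 AlphaScreen detection with an anti-monomethyl H3K9 antibody quantified product after a 2 h room-temperature reaction containing 500 nM biotinylated H3K9 peptide, 20 µM SAM and 20 nM enzyme, which had been preincubated 15 min with compound.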
# Potency is the fitted concentration of half-maximal effect.
SMILES,Potency,"activity, negative = inhibition"
Cc1cccc(Nc2cc(C)nc(-n3nc(C)cc3C)n2)c1,inactive,
Cc1cccc(NC(=O)CN2C(=O)c3ccccc3C2=O)c1C,inactive,
Cc1cccc(OCC(=O)NC2CC(C)(C)NC(C)(C)C2)c1,inactive,
Cc1ccc(NC(=O)C(=O)NCc2ccco2)c(C)c1,inactive,
CC1CN(C(=S)Nc2ccc(Br)cc2Cl)CC(C)O1 (centres undefined),inactive,
CC1CCN(C(=O)/C(=C\c2ccccc2)NC(=O)c2ccccc2)CC1,inactive,
Cc1ccc(N/N=C2\COC(C)(C)CC2=O)cc1,44.7 µM (active),
Cc1ccc(CN(C(=O)c2ccccc2[N+](=O)[O-])c2ccccn2)cc1,inactive,
Cc1ccc(-n2ncc3c(=O)n(Cc4cccc(C(F)(F)F)c4)cnc32)cc1C,inactive,
COc1ccccc1NC(=O)c1ccc(N2CC3CC(C2)c2cccc(=O)n2C3)c(NC(=O)c2cccnc2)c1 (centres undefined),15.8 µM (active),
CCN1/C(=C\c2ccc3ccccc3[n+]2CC)Sc2cc(C)ccc21,22.4 µM (active),
Cc1cccc(N2CCN(C(=O)c3cccc(N4C(=O)C5C6C=CC(C6)C5C4=O)c3)CC2)c1C (centres undefined),inactive,
CCOC(=O)c1ccc(NC(=O)CCS(=O)(=O)c2ccc(C)cc2)cc1,inactive,
C=CCn1c(SCC(=O)NCc2ccccc2)nnc1-c1cc(Br)ccc1O,10 µM (active),
CCC(=O)N1CCc2cc(S(=O)(=O)NC(C(=O)NCCc3ccc(C)cc3)C(C)C)ccc21 (centres undefined),inactive,
Cc1cccc(N2Cc3ccccc3C2=NC(=O)c2ccc(Cl)nc2)c1,11.2 µM (active),
O=C(N/N=C/c1c[nH]c2ccccc12)c1ccccc1O,inactive,
Cc1ccc(CN2CC(C(=O)N3CCN(S(=O)(=O)c4ccccc4)CC3)CC2=O)cc1 (centres undefined),inactive,
NS(=O)(=O)c1ccc(CNC(=O)c2cccc(Oc3ccccc3)c2)cc1,inactive,
CC(C)c1ccc(NC(=O)Cn2c3ncccc3c(=O)n2-c2ccccc2)cc1,inactive,
CC1=C(c2ccc(Cl)cc2)S(=O)(=O)N=C1N1CCN(c2cc(C)ccc2C)CC1,inactive,
CCOc1ccccc1NC(=O)CCn1cnnn1,inactive,
COCC(C)NS(=O)(=O)c1ccc(N2CCCCS2(=O)=O)cc1 (centres undefined),inactive,
COc1ccc(-n2c(C)csc2=S)cc1,inactive,
O=C1c2oc3ccccc3c(=O)c2C(c2cccc(O)c2)N1c1ccccn1 (centres undefined),inactive,

SMILES,Potency,"activity, negative = inhibition"
COC(=O)c1cc(C(=O)OC)cc(N2C(=O)CC(N3CCN(c4ccccc4)CC3)C2=O)c1 (centres undefined),15.8 µM (active),
CCCOc1ccc(/C(O)=C2/C(=O)C(=O)N(CCN(C)C)C2c2ccc(OC)c(OC)c2)cc1 (centres undefined),10 µM (active),
CCOc1ccc(CC(=O)NC2CCN(Cc3ccccc3)CC2)cc1,inactive,
CCCCC(=O)Nc1ccc2c(c1)OCCO2,inactive,
Cc1ccccc1OCC(=O)Nc1ccc(S(=O)(=O)N2CCOCC2)cc1,inactive,
CC(=O)N1CCN(CC(c2ccccc2)c2ccccc2)CC1,inactive,
CCCn1nc(NC(=O)C(C)C)c2cc3cc(OC)ccc3nc21,inactive,
CCn1cc(C(=O)Nc2cc(C)ccc2C)c(=O)c2ccc(C)nc21,,19% [at 102 µM]
O=[N+]([O-])c1ccc(N2CCSCC2)cc1O,inactive,
Cc1c(NC(=O)C(C)(C)C)cccc1-c1nc2ccccc2s1,inactive,
Cc1cccc(OCc2ccc(C(=O)Nc3ccc(F)cc3)cc2)c1,inactive,
O=C(CNC(=O)c1cccnc1)N/N=C/c1cccnc1,,-9.35% [at 102 µM]
O=C(c1ccc(F)cc1)N1CCCC(C(=O)N2CCCCC2)C1 (centres undefined),inactive,
COC(=O)c1ccccc1N=Nc1c(C)[nH][nH]c1=O,inactive,
Cc1cc(OCCCN2CCN(Cc3ccccc3)CC2)ccc1[N+](=O)[O-],8.91 µM (active),
O=C(c1cccs1)N1CCN(Cc2ccc3c(c2)OCO3)CC1,56.2 µM (active),
CCC1(c2ccccc2)NC(=O)N(CC(=O)c2ccc3c(c2)OCO3)C1=O (centres undefined),inactive,
Cc1csc(Nc2ccc(Cl)cc2)[n+]1-c1ccc(Cl)cc1,20 µM (active),
O=C(NCCN1CCOCC1)/C(=C/c1ccc(F)cc1)NC(=O)c1ccccc1,inactive,
Cc1cc(NC(=O)CSc2nc3cc(Cl)ccc3c(=O)n2Cc2ccco2)no1,,-23.2% [at 102 µM]
Cc1cccc(N2C(=O)CC(SC(N)=Nc3ccccc3)C2=O)c1 (centres undefined),inactive,
CC1CCc2[nH]c3ccc(C(=O)N(C)CC(=O)Nc4cccc(F)c4)cc3c2C1 (centres undefined),44.7 µM (active),
CCN(c1ccccc1)S(=O)(=O)c1cccc(C(=O)O)c1,79.4 µM (active),
Cc1cccc(-n2c(C)cc(/C=N\NC(=O)c3cccs3)c2C)c1,inactive,
COCCCNc1nc2c(-c3cccc(C)c3)nnn2c2ccc(Cl)cc12,,3.35% [at 0.501 µM]

SMILES,Potency,"activity, negative = inhibition"
COc1cc(C(=O)NCc2ccncc2)cc(Br)c1OCc1ccccc1,inactive,
CC(=O)c1ccc(N2CCN(C(=O)c3ccc(Cl)c(S(=O)(=O)NC4CC4)c3)CC2)c(F)c1,inactive,
Cc1ccc(OCCCC(=O)NC(C)c2ccccc2)c(C)c1 (centres undefined),inactive,
Brc1ccccc1C1Nc2cccc3cccc(c23)N1,44.7 µM (active),
COC(=O)c1cc(S(=O)(=O)NCC2CCN(Cc3ccc(Cl)cc3)CC2)cn1C,inactive,
CC(=O)NC(c1cccs1)c1cc(Br)c2cccnc2c1O (centres undefined),,7.81% [at 12.7 µM]
CCOc1ccc(NC(=O)C2CCN(S(=O)(=O)c3cc(-c4noc(C)n4)ccc3C)CC2)cc1,inactive,
COc1cc(NC(=O)c2nc3ccccc3nc2C)cc(OC)c1OC,inactive,
CC(C)CNC(=O)COC(=O)/C=C/c1ccccc1[N+](=O)[O-],inactive,
O=C(CSc1nnc(CNC(=O)c2ccccc2)n1-c1ccc(F)cc1)Nc1ccccc1F,inactive,
COc1cc(NS(=O)(=O)c2ccc(NC(=O)c3ccc([N+](=O)[O-])cc3)cc2)ncn1,inactive,
C=CCNC(=S)N/N=C/c1ccc(OCc2ccccc2)cc1,inactive,
Cc1ccccc1CN1CCC(C(=O)Nc2ccc(Oc3cccnc3)cc2)CC1,inactive,
O=C(NCc1ccc2c(c1)CCN2C(=O)c1ccccc1)Nc1cc(F)ccc1F,inactive,
NS(=O)(=O)c1ccc(NC(=S)NC(=O)c2cccnc2)cc1,50.1 µM (active),
CCCCNC(=O)CSc1nc2ccc(NC(=O)CSc3nnc(N)s3)cc2s1,2 µM (active),
COc1ccc(OC)c(/C=C/C(=O)c2ccc3c(c2)OCO3)c1,,13.7% [at 12.7 µM]
CC(C)C(=O)Nc1ccc(C(=O)NNC(=O)c2cccs2)cc1,inactive,
COc1ccc(N2C(=O)C3CCCN3C2c2cccc(OC)c2)cc1 (centres undefined),,-0.251% [at 102 µM]
COc1cc(OC)cc(C(=O)Nc2c(C(=O)Nc3ccc(F)cc3)oc3ccccc23)c1,inactive,
O=C(Cc1ccc(Cl)cc1)NCC(c1cccs1)S(=O)(=O)c1ccc(Cl)cc1 (centres undefined),inactive,
CN(C(=O)CSc1nnc(-c2ccc(C(C)(C)C)cc2)n1C)C1CCS(=O)(=O)C1 (centres undefined),,1.39% [at 12.7 µM]
S=C(Nc1cccnc1)Nc1ccccn1,,-8.13% [at 2.33 µM]
COc1cccc(N=C2SC(C(=O)Nc3cccc(Cl)c3)CC(=O)N2C)c1 (centres undefined),inactive,
O=C(NC1CCCCC1)c1ccc2c(c1)N(Cc1ccc(Cl)cc1)C(=O)c1ccccc1S2=O (centres undefined),inactive,

SMILES,Potency,"activity, negative = inhibition"
O=S(=O)(NCC(c1ccccc1)N1CCc2ccccc21)c1ccccc1 (centres undefined),15.8 µM (active),
CCOc1ccc(N=Cc2c(O)n(-c3cccc(C)n3)c(=O)c3ccccc23)cc1,inactive,
CC(=O)Nc1ccc(S(=O)(=O)Nc2ccc(N3CCOCC3)c(F)c2)cc1,inactive,
O=C(CNC(=O)c1ccc(Br)o1)NCC1CCCO1 (centres undefined),,36.6% [at 102 µM]
O=C(COc1ccccc1)OCc1cc(=O)n2nc(-c3cccs3)sc2n1,inactive,
CC(Sc1nnc(-c2cccs2)n1C1CC1)C(=O)NCC1CCCO1 (centres undefined),,29.1% [at 12.7 µM]
O=C(Nc1cccnc1)c1cccc(S(=O)(=O)N2CCCC2)c1,inactive,
COCCCNC(=S)NCCNc1nc2cc(C)c(C)cc2cc1C#N,inactive,
O=C(O)/C=C/c1ccc(S(=O)(=O)N2CCCCCC2)cc1,inactive,
Cc1cc(C)c(-c2csc(NC(=O)CCCc3nc4ccccc4c(=O)[nH]3)n2)c(C)c1,50.1 µM (active),
COc1ccc(CNC(=O)c2cc3c(=O)[nH]c4ccccc4c3s2)cc1,inactive,
O=[N+]([O-])c1c(NCCO)cc(Sc2nc3ccccc3s2)c2nonc12,3.55 µM (active),
Cc1cc(-c2cccs2)nc(-n2cccc2)n1,inactive,
COc1cc(OC)cc(C(=O)NCCc2csc3nc(-c4ccccc4F)nn23)c1,inactive,
COc1ccc(C(=O)NCc2ccc(C)cc2)cc1S(=O)(=O)N1CCCC1,,-16.6% [at 0.0925 µM]
Cc1cccc(-n2ncc(Cl)c(Cl)c2=O)c1,inactive,
CC(OC(=O)CNC(=O)c1cccc(F)c1)C(=O)NC1CCCCC1C (centres undefined),,2.6% [at 102 µM]
COc1ccc(-c2onc(C)c2C)cc1S(=O)(=O)NCCc1ccccc1,inactive,
Cc1cccc(C)c1NC(=O)N1CC(C)OC(C)C1 (centres undefined),,16.9% [at 102 µM]
Cc1ccc(S(=O)(=O)NCC(=O)N(CC(=O)NCC2CCCO2)c2cccc(F)c2)cc1 (centres undefined),inactive,
CCCCCn1c(CCNC(=O)c2ccc(F)cc2)nc2ccccc21,inactive,
O=C(CNC(=O)c1ccc(Cl)cc1Cl)NCC(=O)Nc1ccccc1N1CCOCC1,89.1 µM (active),
O=S(=O)(NC1CCCCC1N1CCN(c2ccccc2F)CC1)c1ccccc1 (centres undefined),inactive,
COc1ccc(-c2[nH]c3c(c2-c2c(-n4cccc4)n(C)c(=O)n(C)c2=O)c(=O)n(C)c(=O)n3C)cc1,inactive,
